PubChem BioAssay (NCI)
This is part of a sample that, as a whole, favours compounds with a hit. Of some 83,000 tested, about 20% had one in any assay.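 Interpretation: 100, growth as untreated; towards 0, rising growth inhibition; 0, no net growth; 0 to -100, cell death. Compounds scoring below 10 were considered active.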 Calls of active or inactive are those of the source.

What follows are compounds tested on SN12C renal (assay: NCI-60 one-dose screen, 48 h (100 = growth as untreated, 0 = no growth, -100 = all killed)). Settings: 10 µM unless noted.

SMILES	growth
CN1CCN(Cc2ccc(NC(=O)c3cncc(C#Cc4cnc5ccc(N6CCN(C)CC6)nn45)c3)cc2C(F)(F)F)CC1	15.7% (inactive)
O=C(O)c1cn(C2CC2)c2cc(N3CCN(C(=O)CN4C(=O)CSC4=O)CC3)c(F)cc2c1=O	91.7% (inactive)
NC/C(=C/F)COc1ccc2nc(NCc3cccnc3)oc2c1	86.3% (inactive)
C=C(C)[C@@H]1CC[C@]2(C(=O)NCCCCCN(CCC#N)CCC#N)CC[C@]3(C)[C@H](CC[C@@H]4[C@@]5(C)CCC(=O)C(C)(C)[C@@H]5CC[C@]43C)[C@@H]12	89.3% (inactive)
CCCCNNC(=O)c1ccc(-c2cccc(F)c2F)cc1	56.3% (inactive)
C#Cc1ccc(C(=O)NCc2ccc(/C=C/C(=O)c3nccn3C)cc2)cc1	14.8% (inactive)
COc1ccc(/C(N)=N/C(N)=N/c2nc3ccccc3s2)cc1	79% (inactive)
O=C(CN1CCN(c2cc(=O)[nH]c3ccc(F)cc23)CC1)Nc1ccc(Cl)cc1	60.8% (inactive)
Cc1ccc(-n2cc(/C=C/C(=O)c3ccc(O)cc3)c(-c3ccc(S(C)(=O)=O)cc3)n2)cc1	63.5% (inactive)
O=S(=O)(NCCCNc1nccc(-c2[nH]c(-c3ccccc3)nc2-c2ccc(Cl)c(O)c2)n1)c1cccc(F)c1	68.2% (inactive)
Cc1cc(-c2ccc(Cl)cc2)n(Cc2nnc(SCC(=O)Nc3ccc(S(N)(=O)=O)cc3)n2C2CCCCC2)n1	105% (inactive)
Oc1cccc2ccc(-c3nnc(SCc4ccc(O)c5ncccc45)n3-c3ccccc3)nc12	20% (inactive)
Cc1ccc(-c2nn(-c3ccccc3)cc2/C=C/C(=O)c2ccc(NC(=O)CCCCCCC(=O)NO)cc2)cc1	73.5% (inactive)
CC(C)(C)c1ccc(C(=O)Nc2sc3c(c2C(N)=O)CCC(O)C3)cc1 (stereo not drawn)	74.8% (inactive)
O=C(Nc1ccc2c(ccn2Cc2ccccn2)c1)c1ccnnc1	70.2% (inactive)
CC(C)(C)c1ccc(C(=O)Nc2sc3c(c2C(N)=O)CC/C(=N\O)C3)cc1	21.5% (inactive)
NC(N)=Nc1ccc(Oc2cccc(Nc3ccc(Cl)cc3)c2)cn1	12.3% (inactive)
CCc1cccc(NC(=O)CNc2cc(S(=O)(=O)N(C)C)cc(C)c2C)c1	69.4% (inactive)
COc1ccc(N2C(=O)c3cc(Cl)ccc3NC2SCc2ccccc2)cc1 (stereo not drawn)	91.5% (inactive)

SMILES	growth
O=C(CN1CCN(c2cc(=O)n(-c3ccccc3)c3ccccc23)CC1)Nc1nc(-c2ccc(Cl)cc2)cs1	74.1% (inactive)
COc1ccc(C2c3sc4c(C)cccc4c3Oc3nc(CC(=O)Nc4ccccc4)[nH]c(=O)c32)cc1 (stereo not drawn)	79.1% (inactive)
O=C(/C=C/c1ccc(F)cc1)c1ccc(O)cc1	91.9% (inactive)
Cn1ccnc1C(=O)/C=C/c1ccc(NC(=O)c2c(F)c(F)c(F)c(F)c2F)cc1	101% (inactive)
Nc1cc(-c2c[nH]c3ccc(Br)cc23)nc2cc(-c3c[nH]c4ccc(Br)cc34)nn12	26.8% (inactive)
C#CCC#CCN1CCC[C@H]1C(=O)NCC(=O)OC	98.4% (inactive)
COc1cc(/C=C/C(=O)c2ccc(NC(=O)CSc3nnc(-c4ccc(-c5nc6ccc(Cl)cc6[nH]5)cc4)o3)cc2)cc(OC)c1OC	104% (inactive)
Oc1cccc2ccc(-c3nnc(SCc4ccc(O)c5ncccc45)o3)nc12	7.07% (active)
NS(=O)(=O)c1ccc(Nc2nc(SCc3ccccc3)nc3ccccc23)cc1	65.1% (inactive)
O=C1[C@@H]2Cc3c([nH]c4ccccc34)[C@H](c3c(Cl)cccc3Cl)N2C(=O)CN1C1CCN(CC2CCCCC2)CC1	61.4% (inactive)
NS(=O)(=O)c1ccc(Nc2nc(N/N=C/c3c[nH]c4ccccc34)nc(Nc3ccccc3)n2)cc1	40.2% (inactive)
N#Cc1c(-c2cccs2)cc(-c2cnccn2)nc1SCC(=O)Nc1ccc(Br)cc1	87.7% (inactive)
COc1ccc(Cn2cc3c(c2-c2cc(OC)c(OC)c(OC)c2)CCc2c(CN4CCOCC4)noc2-3)cc1	31.6% (inactive)
C=CCn1c(SCC(=O)Nc2ccc(C(=O)/C=C/c3ccc(C)cc3)cc2)nnc1-c1c[nH]c2ccccc12	83.6% (inactive)
COc1ccccc1C(=O)Nc1cccc2c1C(=O)C(=O)C=C2	90.9% (inactive)
COc1cc(-c2nn(C(C)(C)C)cc2-c2ccnc(NCCCNS(=O)(=O)c3ccc(Cl)cc3)n2)ccc1Cl	46% (inactive)
CCc1cccc2c3c(sc12)C(c1ccc(Cl)cc1)C(C#N)=C(/N=C/c1ccc(Cl)cc1)O3 (stereo not drawn)	33.9% (inactive)
C=C(C=O)[C@@H]1CC[C@]2(COC(C)=O)CC[C@]3(C)C(CC[C@@H]4[C@@]5(C)CC[C@H](OC(C)=O)C(C)(C)[C@@H]5CC[C@]43C)[C@@H]12 (stereo partly drawn)	1.13% (active)
COc1ccccc1N1CCN(C2=CC(=O)C(C)=C(C)C2=O)CC1	104% (inactive)
